We go through 1 sequence from article PMC7862700, “An all-to-all approach to the identification of sequence-specific readers for epigenetic DNA modifications on cytosine”.

Assay in all cases: DAPPL (digital affinity profiling via proximity ligation, sequencing); 10 mM Tris-HCl pH 7.5, 50 mM NaCl, 1 mM DTT, 4% glycerol, room temperature, 30 min; GST-TFs on glutathione beads, 16-mer random dsDNA library, 0.1% formaldehyde crosslink after washing; high values mean tight binding
For assay [1], the target named is T1, FLI1 (Homo sapiens, UniProt Q01543 1-452).
T1 sequence: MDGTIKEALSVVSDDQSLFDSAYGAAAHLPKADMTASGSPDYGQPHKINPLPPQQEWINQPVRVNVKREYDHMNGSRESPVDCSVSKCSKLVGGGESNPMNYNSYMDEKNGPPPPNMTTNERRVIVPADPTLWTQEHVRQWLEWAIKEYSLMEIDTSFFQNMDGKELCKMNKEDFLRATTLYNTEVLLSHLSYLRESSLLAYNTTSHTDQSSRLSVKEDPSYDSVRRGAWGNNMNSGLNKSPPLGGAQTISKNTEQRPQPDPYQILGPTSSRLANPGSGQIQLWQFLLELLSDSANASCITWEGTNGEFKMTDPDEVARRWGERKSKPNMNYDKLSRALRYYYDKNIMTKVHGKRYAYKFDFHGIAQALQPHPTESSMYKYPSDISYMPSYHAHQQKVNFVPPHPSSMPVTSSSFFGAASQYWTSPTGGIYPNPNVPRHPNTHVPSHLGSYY
Conditions: protein: recombinant; tags: N-terminal GST; dsDNA, one strand shown. Summed up: (§1)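 After expression in yeast as GST fusions, human transcription factors were bound to glutathione beads, DNA-barcoded and mixed with a tag-only sample. The pools were incubated with 200 nmole of a 16-mer random double-stranded DNA library in Tris/NaCl/DTT/glycerol buffer (30 min, room temperature), washed and crosslinked with 0.1% formaldehyde. Proximity ligation with BsaI/T4 ligase ran for 1 h at 37 °C, before PCR amplification and sequencing on an Illumina NextSeq500. Binding signal is a hexamer's read frequency for a factor divided by its frequency for the tag-only sample.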

The target of assay [2] is T2, ELK1 (Homo sapiens, UniProt P19419 1-428).
T2 sequence: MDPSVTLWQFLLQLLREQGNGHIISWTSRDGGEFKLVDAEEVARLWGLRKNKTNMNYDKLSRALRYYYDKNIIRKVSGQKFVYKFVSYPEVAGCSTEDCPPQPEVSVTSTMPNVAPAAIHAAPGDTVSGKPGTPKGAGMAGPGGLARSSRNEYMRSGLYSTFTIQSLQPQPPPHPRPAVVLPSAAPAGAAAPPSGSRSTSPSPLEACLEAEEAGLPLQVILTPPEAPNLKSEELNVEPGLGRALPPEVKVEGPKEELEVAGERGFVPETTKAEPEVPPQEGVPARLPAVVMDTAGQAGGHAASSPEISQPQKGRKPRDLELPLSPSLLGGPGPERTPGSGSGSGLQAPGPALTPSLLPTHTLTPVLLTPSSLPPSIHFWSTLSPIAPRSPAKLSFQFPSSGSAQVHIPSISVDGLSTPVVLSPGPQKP
Conditions: protein: recombinant; tags: N-terminal GST; dsDNA, one strand shown. Summed up: as §1

Assay [3] deals with T3, GABPA (Homo sapiens, UniProt Q06546 1-454).
T3 sequence: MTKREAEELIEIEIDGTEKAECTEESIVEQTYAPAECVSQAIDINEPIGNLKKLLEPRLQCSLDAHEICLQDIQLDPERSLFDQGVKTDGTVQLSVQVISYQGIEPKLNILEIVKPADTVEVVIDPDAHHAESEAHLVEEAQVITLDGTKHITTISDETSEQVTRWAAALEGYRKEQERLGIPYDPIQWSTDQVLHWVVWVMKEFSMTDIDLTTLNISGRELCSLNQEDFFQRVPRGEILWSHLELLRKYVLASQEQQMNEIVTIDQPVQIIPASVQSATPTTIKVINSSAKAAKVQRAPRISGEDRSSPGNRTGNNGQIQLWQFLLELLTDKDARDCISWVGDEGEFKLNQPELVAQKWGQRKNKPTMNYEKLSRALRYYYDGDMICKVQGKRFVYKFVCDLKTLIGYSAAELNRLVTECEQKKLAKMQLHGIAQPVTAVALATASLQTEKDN
Conditions: protein: recombinant; tags: N-terminal GST; dsDNA, one strand shown. Summed up: as §1

Assay [4] has as its target T4, ERG (Homo sapiens, UniProt P11308 1-479).
T4 sequence: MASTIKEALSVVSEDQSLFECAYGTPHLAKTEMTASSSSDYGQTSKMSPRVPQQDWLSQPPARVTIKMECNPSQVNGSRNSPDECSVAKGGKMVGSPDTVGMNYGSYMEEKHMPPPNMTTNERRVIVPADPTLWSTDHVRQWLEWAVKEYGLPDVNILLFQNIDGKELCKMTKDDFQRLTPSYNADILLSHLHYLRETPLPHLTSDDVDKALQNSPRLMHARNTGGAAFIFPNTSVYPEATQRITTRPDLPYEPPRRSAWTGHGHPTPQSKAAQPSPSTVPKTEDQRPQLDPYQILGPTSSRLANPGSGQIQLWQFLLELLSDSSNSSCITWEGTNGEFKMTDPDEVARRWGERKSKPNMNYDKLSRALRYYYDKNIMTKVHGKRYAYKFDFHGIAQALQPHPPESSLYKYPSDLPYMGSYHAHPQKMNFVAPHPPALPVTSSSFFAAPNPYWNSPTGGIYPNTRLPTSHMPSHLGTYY
Conditions: protein: recombinant; tags: N-terminal GST; dsDNA, one strand shown. In outline:
as §1

Assay [5] deals with ELF1 (Homo sapiens, UniProt P32519 1-619). Particulars: protein: recombinant; tags: N-terminal GST; dsDNA, one strand shown. Summed up: as §1
Assay [6] addresses T5, EHF (Homo sapiens, UniProt Q9NZC4 1-300).
T5 sequence: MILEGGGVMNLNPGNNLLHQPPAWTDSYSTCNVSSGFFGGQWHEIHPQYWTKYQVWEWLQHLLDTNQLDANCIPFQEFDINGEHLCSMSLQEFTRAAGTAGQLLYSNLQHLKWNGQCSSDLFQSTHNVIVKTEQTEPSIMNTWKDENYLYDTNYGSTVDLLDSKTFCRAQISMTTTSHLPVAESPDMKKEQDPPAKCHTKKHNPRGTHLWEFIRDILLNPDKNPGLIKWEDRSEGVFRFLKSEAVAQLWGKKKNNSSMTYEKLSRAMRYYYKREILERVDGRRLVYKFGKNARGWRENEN
Conditions: protein: recombinant; tags: N-terminal GST; dsDNA, one strand shown. In outline: as §1

Assay [7] has as its target SPI1 (Homo sapiens, UniProt P17947 1-270). Conditions: protein: recombinant; tags: N-terminal GST; dsDNA, one strand shown. In outline: as §1
Assay [8] concerns the target SPIB (Homo sapiens, UniProt Q01892 1-262). Conditions: protein: recombinant; tags: N-terminal GST; dsDNA, one strand shown. In outline:
as §1

Assay [9] concerns the target T6, ELK3 (Homo sapiens, UniProt P41970 1-407).
T6 sequence: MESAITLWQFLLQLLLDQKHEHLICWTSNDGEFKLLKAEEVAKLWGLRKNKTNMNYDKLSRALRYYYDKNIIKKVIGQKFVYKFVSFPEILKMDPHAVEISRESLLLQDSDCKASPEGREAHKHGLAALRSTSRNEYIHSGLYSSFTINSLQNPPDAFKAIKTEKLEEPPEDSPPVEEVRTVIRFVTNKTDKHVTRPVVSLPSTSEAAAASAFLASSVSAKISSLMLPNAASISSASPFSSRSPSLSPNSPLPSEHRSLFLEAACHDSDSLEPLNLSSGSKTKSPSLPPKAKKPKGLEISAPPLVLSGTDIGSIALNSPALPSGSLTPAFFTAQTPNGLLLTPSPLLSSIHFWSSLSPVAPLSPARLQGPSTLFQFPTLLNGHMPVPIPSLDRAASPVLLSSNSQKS
Conditions: protein: recombinant; tags: N-terminal GST; dsDNA, one strand shown. In outline: as §1

The target of assay [10] is T7, FEV (Homo sapiens, UniProt Q99581 1-238).
T7 sequence: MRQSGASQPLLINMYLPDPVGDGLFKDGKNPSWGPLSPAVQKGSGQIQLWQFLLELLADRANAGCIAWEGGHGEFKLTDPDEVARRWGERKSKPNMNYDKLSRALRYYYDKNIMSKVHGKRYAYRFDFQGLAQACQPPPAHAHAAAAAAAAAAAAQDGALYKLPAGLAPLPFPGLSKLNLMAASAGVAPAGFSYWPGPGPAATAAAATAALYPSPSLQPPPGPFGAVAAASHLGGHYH
Particulars: protein: recombinant; tags: N-terminal GST; dsDNA, one strand shown. In outline:
as §1

Assay [11] deals with ETV5 (Homo sapiens, UniProt P41161 1-510). Particulars: protein: recombinant; tags: N-terminal GST; dsDNA, one strand shown. Summed up:
as §1

Assay [12] concerns the target HSF1 (Homo sapiens, UniProt Q00613 1-529). Particulars: protein: recombinant; tags: N-terminal GST; chain copies: 3; dsDNA, one strand shown. In outline: as §1
For assay [13], the target named is T8, SPIC (Homo sapiens, UniProt Q8N5J4 1-248).
T8 sequence: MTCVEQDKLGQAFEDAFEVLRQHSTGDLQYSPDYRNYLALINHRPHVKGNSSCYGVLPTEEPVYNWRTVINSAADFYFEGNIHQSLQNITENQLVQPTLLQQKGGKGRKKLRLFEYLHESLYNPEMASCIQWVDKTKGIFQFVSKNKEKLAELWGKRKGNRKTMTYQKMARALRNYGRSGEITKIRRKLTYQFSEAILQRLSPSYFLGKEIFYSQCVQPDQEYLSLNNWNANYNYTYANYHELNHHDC
Particulars: protein: recombinant; tags: N-terminal GST; dsDNA, one strand shown. Summed up:
as §1

In assay [14] the target is ELF4 (Homo sapiens, UniProt Q99607 1-663). Conditions: protein: recombinant; tags: N-terminal GST; dsDNA, one strand shown. In outline: as §1
Assay [15] deals with T9, ELK4 (Homo sapiens, UniProt P28324-2 1-405).
T9 sequence: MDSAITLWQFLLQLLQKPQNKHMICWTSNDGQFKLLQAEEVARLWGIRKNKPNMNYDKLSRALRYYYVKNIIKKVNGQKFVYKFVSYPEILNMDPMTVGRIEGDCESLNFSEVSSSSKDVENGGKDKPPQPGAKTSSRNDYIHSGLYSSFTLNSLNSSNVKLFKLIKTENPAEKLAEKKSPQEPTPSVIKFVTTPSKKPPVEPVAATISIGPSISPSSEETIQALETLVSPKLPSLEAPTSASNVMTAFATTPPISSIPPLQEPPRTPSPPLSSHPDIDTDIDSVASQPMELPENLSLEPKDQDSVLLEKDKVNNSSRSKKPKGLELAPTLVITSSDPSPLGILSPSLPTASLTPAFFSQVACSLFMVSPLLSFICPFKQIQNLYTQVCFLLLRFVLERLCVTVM
Conditions: protein: recombinant; tags: N-terminal GST; dsDNA, one strand shown. In outline: as §1

In assay [16] the target is T10, ETV2 (Homo sapiens, UniProt O00321 1-342).
T10 sequence: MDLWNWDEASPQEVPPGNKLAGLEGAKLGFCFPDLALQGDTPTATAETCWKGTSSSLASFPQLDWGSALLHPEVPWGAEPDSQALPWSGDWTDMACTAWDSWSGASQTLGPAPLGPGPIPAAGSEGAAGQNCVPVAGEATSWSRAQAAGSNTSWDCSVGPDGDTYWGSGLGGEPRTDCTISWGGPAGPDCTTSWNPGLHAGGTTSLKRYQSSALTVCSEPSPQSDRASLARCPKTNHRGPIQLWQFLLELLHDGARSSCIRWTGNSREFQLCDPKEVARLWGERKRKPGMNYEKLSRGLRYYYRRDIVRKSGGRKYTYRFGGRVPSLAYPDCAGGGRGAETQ
Particulars: protein: recombinant; tags: N-terminal GST; dsDNA, one strand shown. Summed up: as §1

Assay [17] deals with T11, ELF3 (Homo sapiens, UniProt P78545 1-371).
T11 sequence: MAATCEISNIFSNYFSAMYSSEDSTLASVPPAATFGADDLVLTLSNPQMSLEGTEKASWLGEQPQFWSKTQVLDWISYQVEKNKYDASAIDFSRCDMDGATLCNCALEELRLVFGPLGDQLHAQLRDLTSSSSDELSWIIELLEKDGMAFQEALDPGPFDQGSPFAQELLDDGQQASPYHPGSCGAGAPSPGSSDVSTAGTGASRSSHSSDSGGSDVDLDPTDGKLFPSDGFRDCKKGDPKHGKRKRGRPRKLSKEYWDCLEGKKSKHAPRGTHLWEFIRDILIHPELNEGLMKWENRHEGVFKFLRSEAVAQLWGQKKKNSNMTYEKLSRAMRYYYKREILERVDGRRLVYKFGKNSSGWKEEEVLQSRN
Particulars: protein: recombinant; tags: N-terminal GST; dsDNA, one strand shown. Summed up: as §1

Assay [18] concerns the target ETV1 (Homo sapiens, UniProt P50549 1-477). Conditions: protein: recombinant; tags: N-terminal GST; dsDNA, one strand shown. Summed up:
as §1

Chain of ELF4 (Q99607 whole entry): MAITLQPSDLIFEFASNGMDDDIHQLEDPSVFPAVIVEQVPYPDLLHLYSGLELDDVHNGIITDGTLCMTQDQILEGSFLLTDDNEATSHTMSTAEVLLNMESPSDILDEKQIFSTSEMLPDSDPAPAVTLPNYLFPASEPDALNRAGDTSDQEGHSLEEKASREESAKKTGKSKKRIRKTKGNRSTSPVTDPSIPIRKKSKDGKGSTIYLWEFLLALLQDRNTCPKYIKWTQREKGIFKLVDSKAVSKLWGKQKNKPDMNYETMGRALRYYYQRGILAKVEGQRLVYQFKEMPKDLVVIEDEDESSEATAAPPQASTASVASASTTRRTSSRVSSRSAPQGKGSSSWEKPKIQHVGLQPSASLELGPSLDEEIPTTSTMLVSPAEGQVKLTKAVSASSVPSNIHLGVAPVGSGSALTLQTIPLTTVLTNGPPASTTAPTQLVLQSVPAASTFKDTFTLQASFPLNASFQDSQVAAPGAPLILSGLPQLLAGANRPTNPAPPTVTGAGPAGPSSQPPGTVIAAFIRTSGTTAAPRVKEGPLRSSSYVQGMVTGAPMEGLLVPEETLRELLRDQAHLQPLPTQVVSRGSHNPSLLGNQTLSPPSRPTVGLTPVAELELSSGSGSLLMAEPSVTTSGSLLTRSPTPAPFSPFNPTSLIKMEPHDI
Chain of ELF1 (P32519 whole entry): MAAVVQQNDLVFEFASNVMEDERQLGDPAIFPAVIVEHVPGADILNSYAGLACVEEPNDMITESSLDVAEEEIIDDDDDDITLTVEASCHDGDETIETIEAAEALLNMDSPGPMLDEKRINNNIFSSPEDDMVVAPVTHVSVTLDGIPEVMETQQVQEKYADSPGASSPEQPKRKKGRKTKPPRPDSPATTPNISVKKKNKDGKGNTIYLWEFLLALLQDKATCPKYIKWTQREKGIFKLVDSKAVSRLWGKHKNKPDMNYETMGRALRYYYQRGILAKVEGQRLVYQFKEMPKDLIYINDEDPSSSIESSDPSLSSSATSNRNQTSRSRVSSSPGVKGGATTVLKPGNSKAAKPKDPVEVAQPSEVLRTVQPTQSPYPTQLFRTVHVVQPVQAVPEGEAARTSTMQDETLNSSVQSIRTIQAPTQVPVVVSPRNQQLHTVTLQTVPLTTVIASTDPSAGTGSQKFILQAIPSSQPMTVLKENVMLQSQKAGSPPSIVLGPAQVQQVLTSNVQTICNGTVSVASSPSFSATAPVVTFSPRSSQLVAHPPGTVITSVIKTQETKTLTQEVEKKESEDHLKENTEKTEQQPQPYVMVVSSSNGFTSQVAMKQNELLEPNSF
Chain of ETV5 (P41161 whole entry): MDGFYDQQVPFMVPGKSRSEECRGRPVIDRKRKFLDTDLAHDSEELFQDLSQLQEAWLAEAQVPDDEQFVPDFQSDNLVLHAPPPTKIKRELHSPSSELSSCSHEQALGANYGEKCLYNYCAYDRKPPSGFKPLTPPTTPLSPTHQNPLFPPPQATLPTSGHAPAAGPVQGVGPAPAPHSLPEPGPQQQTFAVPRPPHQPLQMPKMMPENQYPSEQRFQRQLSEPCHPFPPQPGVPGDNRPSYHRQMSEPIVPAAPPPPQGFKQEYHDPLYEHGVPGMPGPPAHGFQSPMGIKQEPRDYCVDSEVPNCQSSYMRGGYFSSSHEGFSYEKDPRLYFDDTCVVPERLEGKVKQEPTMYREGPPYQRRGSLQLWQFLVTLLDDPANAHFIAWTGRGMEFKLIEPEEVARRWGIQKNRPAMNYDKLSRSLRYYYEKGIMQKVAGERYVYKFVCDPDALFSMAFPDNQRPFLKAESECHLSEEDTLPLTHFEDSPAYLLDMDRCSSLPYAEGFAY
Chain of HSF1 (Q00613 whole entry): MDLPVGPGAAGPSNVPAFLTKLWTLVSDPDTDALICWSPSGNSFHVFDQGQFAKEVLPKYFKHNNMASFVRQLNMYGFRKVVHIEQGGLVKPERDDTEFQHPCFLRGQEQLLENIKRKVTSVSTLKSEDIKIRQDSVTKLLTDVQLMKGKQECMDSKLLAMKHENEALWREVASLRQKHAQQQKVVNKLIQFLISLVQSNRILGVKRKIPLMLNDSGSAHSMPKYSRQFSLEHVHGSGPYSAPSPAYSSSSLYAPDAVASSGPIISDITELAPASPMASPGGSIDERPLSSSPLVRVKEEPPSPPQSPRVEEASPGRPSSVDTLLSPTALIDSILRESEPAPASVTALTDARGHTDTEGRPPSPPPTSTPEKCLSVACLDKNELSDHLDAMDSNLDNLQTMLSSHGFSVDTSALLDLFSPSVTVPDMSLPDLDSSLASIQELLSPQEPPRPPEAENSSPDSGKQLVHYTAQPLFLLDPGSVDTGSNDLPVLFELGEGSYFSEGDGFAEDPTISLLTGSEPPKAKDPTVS
Chain of ETV1 (P50549 whole entry): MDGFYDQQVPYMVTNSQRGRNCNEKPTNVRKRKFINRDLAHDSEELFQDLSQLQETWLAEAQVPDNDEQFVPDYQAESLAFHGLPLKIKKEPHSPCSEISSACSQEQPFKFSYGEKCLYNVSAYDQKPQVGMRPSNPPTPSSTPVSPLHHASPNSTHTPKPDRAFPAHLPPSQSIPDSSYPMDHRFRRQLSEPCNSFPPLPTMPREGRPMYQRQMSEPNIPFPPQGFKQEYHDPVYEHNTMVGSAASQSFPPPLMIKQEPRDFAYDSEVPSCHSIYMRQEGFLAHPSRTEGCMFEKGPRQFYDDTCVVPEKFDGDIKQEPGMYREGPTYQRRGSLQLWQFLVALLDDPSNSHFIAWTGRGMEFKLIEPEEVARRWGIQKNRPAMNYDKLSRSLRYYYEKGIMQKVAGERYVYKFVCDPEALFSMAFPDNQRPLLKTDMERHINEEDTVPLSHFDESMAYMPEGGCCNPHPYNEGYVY
Chain of SPIB (Q01892 whole entry): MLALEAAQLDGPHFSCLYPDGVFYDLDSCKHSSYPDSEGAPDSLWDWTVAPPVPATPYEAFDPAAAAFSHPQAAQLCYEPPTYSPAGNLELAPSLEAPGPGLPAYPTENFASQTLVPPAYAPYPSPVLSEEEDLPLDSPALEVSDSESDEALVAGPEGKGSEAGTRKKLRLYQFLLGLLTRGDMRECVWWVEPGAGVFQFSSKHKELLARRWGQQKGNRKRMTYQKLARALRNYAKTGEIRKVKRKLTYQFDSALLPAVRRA

In the case of CATTTC, the binding signal in assay [1] was 1.8 fold enrichment (6-mer frequency, TF over GST control); in [2] it was 1.86 fold enrichment (6-mer frequency, TF over GST control); in [3], 1.64 fold enrichment (6-mer frequency, TF over GST control); in [4], 2.07 fold enrichment (6-mer frequency, TF over GST control); in assay [5], 1.63 fold enrichment (6-mer frequency, TF over GST control); in [6] it was 1.77 fold enrichment (6-mer frequency, TF over GST control). For the same sequence, the binding signal in assay [7] is 1.97 fold enrichment (6-mer frequency, TF over GST control); in assay [8], 1.85 fold enrichment (6-mer frequency, TF over GST control); in assay [9], 1.67 fold enrichment (6-mer frequency, TF over GST control); in assay [10], 2.2 fold enrichment (6-mer frequency, TF over GST control); in assay [11], 1.95 fold enrichment (6-mer frequency, TF over GST control); in assay [12], 1.13 fold enrichment (6-mer frequency, TF over GST control). Besides, the binding signal in [13] was 1.88 fold enrichment (6-mer frequency, TF over GST control); in assay [14], 1.73 fold enrichment (6-mer frequency, TF over GST control); in [15] it was 1.66 fold enrichment (6-mer frequency, TF over GST control); in assay [16], 1.78 fold enrichment (6-mer frequency, TF over GST control); in [17], 1.61 fold enrichment (6-mer frequency, TF over GST control); in assay [18], 1.84 fold enrichment (6-mer frequency, TF over GST control).
